HP1b chromo inh: blocks HP1-beta chromodomain binding to methylated histone tails; P83916; AlphaScreen HP1-beta / biotin-H3K9me3 peptide binding; Potency, µM (series often up to 114 µM), inactives show top-dose activity change, negative = inhibition, most hits filed as inhibitors; 390,000 compounds, 0.56% hits; AID 540317; further: potency means the concentration at half of the fitted maximal effect; nearly all actives have a fitted effect of over 70% in size
Target sequence (P83916 whole entry, looked up): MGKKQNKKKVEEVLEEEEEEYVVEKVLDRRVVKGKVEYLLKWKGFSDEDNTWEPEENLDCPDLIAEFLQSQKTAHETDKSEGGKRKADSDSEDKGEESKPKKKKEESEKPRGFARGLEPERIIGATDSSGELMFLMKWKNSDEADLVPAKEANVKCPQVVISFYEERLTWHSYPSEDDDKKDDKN
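HP1-beta protein (50 nM final) preincubated 30 min at room temperature with biotinylated H3(1-18)K9me3 peptide (50 nM) in PBS pH 7.4, 0.01% Tween-20, then compound added for 30 min. AlphaScreen streptavidin donor/nickel chelate acceptor beads (10 ug/mL final), 30 min dark, luminescence read.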
PLK1 PBD block: PLK1 (human) polo-box domain binding inhibition | Plk1 PBD binding of FITC phosphopeptide, fluorescence polarization | Potency, µM, inactives show max response, negative = inhibition, hits mostly inhibitors | 360,000 compounds, 2.8% hits | AID 720504; further: potency means the concentration at half of the fitted maximal effect; series mostly up to about 57 µM; on the % scale 0 is the no-effect control and ±100 the full control effect; nearly all actives have a fitted effect of over 65% in size
JMJD2A Tudor: blocks the human JMJD2A Tudor domain; O75164; AlphaScreen JMJD2A-Tudor / H3K4me3 peptide binding; Potency, µM (series often up to 114 µM), without a hit: top-dose activity change, negative = inhibition, actives largely listed as inhibitors; 390,000 compounds, 4.4% hits; AID 504339; further: potency means the concentration at half of the fitted maximal effect; on the % scale 0 is the no-effect control and ±100 the full control effect; nearly all actives have a fitted effect of over 50% in size
BAZ2B inh: blocks human BAZ2B. AID 504333. AlphaScreen BAZ2B-H3K14Ac peptide displacement. Potency, µM (highest dose often 114 µM), for the others: top-dose activity change, negative = inhibition, most hits filed as inhibitors. 360,000 compounds, 4.4% hits; further: potency means the concentration at half of the fitted maximal effect; on the % scale 0 is the no-effect control and ±100 the full control effect; nearly all actives have a fitted effect of over 60% in size
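BAZ2B (50 nM) with biotin-H3(5-23)K14Ac peptide (50 nM) in PBS pH 7.4, 0.01% Tween-20, preformed 30 min, then compound 30 min at room temperature; top concentration 110uM. AlphaScreen streptavidin donor/nickel chelate acceptor beads (10 ug/mL final), 20 min dark, signal read.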
G9a block: blocks human histone lysine methyltransferase G9a; Q96KQ7; G9a H3K9 monomethylation, AlphaScreen, 2 h; Potency, µM (doses to about 102 µM), for the others: at the highest dose activity, negative = inhibition, hits mostly inhibitors; 350,000 compounds, 8.8% hits; further: potency means the concentration at half of the fitted maximal effect; on the % scale 0 is the no-effect control and ±100 the full control effect; nearly all actives have a fitted effect of over 75% in size
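Enzyme 20 nM + cpd, 15 min RT; add b-H3K9 pep 500 nM / SAM 20 uM; 2 h RT; anti-H3K9me1 Ab 0.5 ug/mL + SA donor / anti-rabbit acceptor beads 20 ug/mL each, 10 min; AlphaScreen read.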
PI5P4K alpha inh: PI5P4K alpha (human) kinase inhibition; AID 652105; P48426; 330,000 compounds, 1.2% hits; max response, %; PI5P4Kalpha enzyme, ADP-Glo luminescence, 60 min; active compounds read low; active means max response of -50% or lower; inconclusive means between -30% and -50%; inactive means -30% or higher; further: value at the top dose of about 77 µM; on the % scale 0 is the no-effect control and ±100 the full control effect
Target sequence (P48426 whole entry, looked up): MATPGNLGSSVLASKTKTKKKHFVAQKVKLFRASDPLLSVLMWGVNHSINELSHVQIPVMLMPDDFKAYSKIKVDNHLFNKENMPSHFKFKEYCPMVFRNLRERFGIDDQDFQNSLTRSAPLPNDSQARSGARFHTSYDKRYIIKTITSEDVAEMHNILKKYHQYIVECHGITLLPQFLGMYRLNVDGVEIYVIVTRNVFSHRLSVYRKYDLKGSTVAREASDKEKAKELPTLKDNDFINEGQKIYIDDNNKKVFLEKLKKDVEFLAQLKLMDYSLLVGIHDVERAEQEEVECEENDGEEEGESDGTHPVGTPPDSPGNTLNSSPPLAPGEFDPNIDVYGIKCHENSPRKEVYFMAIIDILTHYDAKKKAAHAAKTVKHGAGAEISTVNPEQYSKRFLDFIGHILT
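Human PI5P4Kalpha with substrate in 0.038 M HEPES pH 7.4, 0.28 mM EGTA, 0.1% CHAPS, 5% DMSO; reaction started with 5 microM ATP (final), 60 min at room temperature. ADP formed read by ADP-Glo luminescence.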
* marks the source's active call; other numbers are inactive results; ! = a repeat was not active; [ ] = remark or other dose. A selection: hits, their analogues and other compounds. The true share with any hit is near 12%. Unless noted, the call rests on the fitted dose curve; in most records, active means well fitted curve in the direction sought with a large enough effect; inconclusive means small, poorly fitted or top-dose-only effect, or another doubt; inactive means no such curve, though single readings can be large; an effect the other way counts as inactive or inconclusive.

What do the screens show for `CSCC[C@H](NC(=O)C1CCC(CNC(=O)[C@@H]2CCCN2C(=O)OC(C)(C)C)CC1)C(=O)O` (stereo partly drawn)?
HP1b chromo inh: 29%; PLK1 PBD block: -1%; JMJD2A Tudor: -12%; BAZ2B inh: 2%; G9a block: 3%; PI5P4K alpha inh: -2

How did CC(=O)c1ccc(-c2ccc(C(=O)N3CCN(c4ccc(F)cc4)CC3)o2)cc1 do in these assays?
HP1b chromo inh: 0%; PLK1 PBD block: 7%; JMJD2A Tudor: inconclusive; G9a block: 32µM*; PI5P4K alpha inh: 3

How did COC(=O)c1c(NC(=O)Nc2ccc(Cl)cc2)sc(C)c1C do in these assays?
HP1b chromo inh: 14%; PLK1 PBD block: 0%; JMJD2A Tudor: -13%; BAZ2B inh: -1%; G9a block: 5%[59 µM]; PI5P4K alpha inh: -2

What do the screens show for `CC(=O)Nc1ccc(NC(=O)COC(=O)c2ccc(S(=O)(=O)N(C)c3ccccc3)cc2)cc1`?
HP1b chromo inh: 5%; PLK1 PBD block: 4%; JMJD2A Tudor: -19%; PI5P4K alpha inh: -2

What do the screens show for `Cc1cc(NC(=O)c2ccc(C#N)cc2)n(-c2ccccn2)n1`?
HP1b chromo inh: 26%; PLK1 PBD block: -7%; JMJD2A Tudor: -17%; BAZ2B inh: -8%; G9a block: 45µM*; PI5P4K alpha inh: -1

How did O=C1CC(N(O)c2ccccc2)C(=O)N1c1ccc(Cl)c(Cl)c1 (stereo not drawn) do in these assays?
HP1b chromo inh: 18%; PLK1 PBD block: -27%; JMJD2A Tudor: -13%; BAZ2B inh: -13%; G9a block: 50µM*; PI5P4K alpha inh: -17

How did CN(C)CCN(C(=O)c1ccc2ccccc2c1)c1nc2ccc(Br)cc2s1 do in these assays?
HP1b chromo inh: 66%; PLK1 PBD block: -6%; JMJD2A Tudor: inconclusive; BAZ2B inh: -22%; PI5P4K alpha inh: -4

Results for Cc1nonc1C(=O)N1CCCC(Nc2ccc(C(C)C)cc2)C1 (stereo not drawn) ?
HP1b chromo inh: 29%; PLK1 PBD block: -12%; JMJD2A Tudor: -17%; BAZ2B inh: inconclusive; G9a block: 35µM*; PI5P4K alpha inh: -6

Results for CCOC(=O)C1=C(C)NC(=O)CC1c1cc2c(cc1[N+](=O)[O-])OCO2 (stereo not drawn) ?
HP1b chromo inh: 23%; PLK1 PBD block: -2%; JMJD2A Tudor: -31%; G9a block: 22µM*; PI5P4K alpha inh: 1

How did Cn1ccnc1-c1nc2ccccc2[nH]c1=O do in these assays?
HP1b chromo inh: 20%; PLK1 PBD block: -5%; JMJD2A Tudor: 35µM*; BAZ2B inh: 18µM*; G9a block: 2.5µM*

Results for O=C1COc2ccc(C(=O)CSc3nnc(Cc4cccs4)n3-c3ccccc3)cc2N1 ?
HP1b chromo inh: 18%; PLK1 PBD block: inconclusive; JMJD2A Tudor: 3%[57.1 µM]; BAZ2B inh: 2%; G9a block: 79µM*; PI5P4K alpha inh: -12

How did CCOC(=O)c1c(N)sc(C(=O)Nc2ccccc2F)c1C do in these assays?
HP1b chromo inh: 17%; PLK1 PBD block: 5%; JMJD2A Tudor: -7%; BAZ2B inh: -19%; G9a block: 3%; PI5P4K alpha inh: 0

What do the screens show for `COc1cc(C(C)=O)ccc1OCC(O)CNCC1(N2CCCCC2)CCCCC1` (stereo not drawn)?
HP1b chromo inh: inconclusive; PLK1 PBD block: -6%; JMJD2A Tudor: 3.2µM*; BAZ2B inh: 50µM*; G9a block: 28µM*; PI5P4K alpha inh: -1

Results for Cc1ccc(-c2cc(C(=O)O)n[nH]2)o1 ?
HP1b chromo inh: 14%; PLK1 PBD block: -5%; JMJD2A Tudor: 25µM*; BAZ2B inh: -5%; G9a block: -4%[12.7 µM]

What do the screens show for `COc1ccc(-c2nc3cnc(OCc4ccccc4)nc3n(CCC#N)c2=O)cc1`?
G9a block: 9%[0.501 µM]

How did O=C1c2[nH]nc(-c3ccccc3O)c2C(c2ccc(Cl)cc2)N1CCc1ccccc1 (stereo not drawn) do in these assays?
HP1b chromo inh: 56%; JMJD2A Tudor: -4%; BAZ2B inh: -5%; G9a block: 9%[59 µM]

Results for CCN(C(=O)COC(=O)c1ccc(O)cc1O)c1c(N)n(Cc2ccccc2)c(=O)[nH]c1=O ?
HP1b chromo inh: 34%; PLK1 PBD block: -7%; JMJD2A Tudor: -15%; BAZ2B inh: -4%; G9a block: inconclusive; PI5P4K alpha inh: 3

How did CN(C)C1=NCCN1CC1CCCCCC1 do in these assays?
HP1b chromo inh: 20%; PLK1 PBD block: -11%; JMJD2A Tudor: -23%; BAZ2B inh: 10%; G9a block: 18%[2.33 µM]; PI5P4K alpha inh: -3

Results for O=C1c2ccccc2NC(c2ccc(OCc3ccccc3)c(OCc3ccccc3)c2)N1Cc1ccco1 (stereo not drawn) ?
HP1b chromo inh: 2%[57 µM]; JMJD2A Tudor: -17%[57.1 µM]

What do the screens show for `Cc1ccc(OCc2nc(C#N)c(N3CCCCC3)o2)cc1`?
HP1b chromo inh: inconclusive; PLK1 PBD block: -7%; JMJD2A Tudor: inconclusive; BAZ2B inh: 28µM*; G9a block: 40µM*; PI5P4K alpha inh: -2

Results for COC(=O)C(Cc1c[nH]c2ccccc12)NC(=O)C(=O)c1c[nH]c2ccccc12 (stereo not drawn) ?
HP1b chromo inh: -16%; PLK1 PBD block: -5%; JMJD2A Tudor: inconclusive; BAZ2B inh: inconclusive; G9a block: 32µM*; PI5P4K alpha inh: 1

Results for Cc1ccc(Cl)c2c1=NC(=O)C=2c1[nH]c(=S)[nH]c1O ?
HP1b chromo inh: inconclusive; PLK1 PBD block: -17%; JMJD2A Tudor: -26%; BAZ2B inh: inconclusive; G9a block: 7.9µM*; PI5P4K alpha inh: -75*

Results for CCOC(=O)c1cc(-c2ccc(N)cc2)sc1N ?
HP1b chromo inh: -51%; PLK1 PBD block: -20%; JMJD2A Tudor: 45µM*; BAZ2B inh: 32µM*; G9a block: inconclusive

What do the screens show for `Cc1nnc(SCC(=O)NNC(=O)COc2ccc(Cl)cc2)n1C`?
HP1b chromo inh: 66%; PLK1 PBD block: -1%; JMJD2A Tudor: -14%; BAZ2B inh: -16%; G9a block: 7%; PI5P4K alpha inh: -4

How did Cc1ccc(C(=Cc2ccc([N+](=O)[O-])cc2)C(=O)O)cc1 do in these assays?
PLK1 PBD block: -4%; PI5P4K alpha inh: -9

What do the screens show for `O=C(O)c1ccc2cccnc2n1`?
HP1b chromo inh: inconclusive; PLK1 PBD block: -16%; JMJD2A Tudor: 7.1µM*; BAZ2B inh: 28µM*; G9a block: 35µM*; PI5P4K alpha inh: -4

How did c1ccc(CN2CCC(=NNc3nc4ccccc4[nH]3)CC2)cc1 do in these assays?
HP1b chromo inh: -3%; PLK1 PBD block: -8%; JMJD2A Tudor: inconclusive; G9a block: -34%; PI5P4K alpha inh: 7

What do the screens show for `CC1CCCCC1NC(=O)c1ccncc1` (stereo not drawn)?
HP1b chromo inh: 47%; PLK1 PBD block: -13%; JMJD2A Tudor: -14%; BAZ2B inh: -11%; G9a block: 58%; PI5P4K alpha inh: 4
